EBV LMP1 NFkB – inhibitors of Epstein-Barr LMP1-induced NF-kappaB reporter; LMP1-induced NF-kappaB luciferase reporter cells, luminescence; 350,000 tested, 0.69% active; inhibition, % at 12.5 µM; in the data active = inhibition above about 41%; inconclusive = no clear call, values can overlap the other calls;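 also: 0% = neutral control wells and 100% = reference inhibitor control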
NSD2 HMT inh – blocks human histone methyltransferase NSD2 | 310,000 tested, 0.54% active | inhibition, % at 12.5 µM | O96028 | NSD2 peptide methylation, AlphaScreen, 120 min | AID 743445; in the data active = inhibition above about 50%
PAX8 inh HTS – inhibitors of PAX8 transcriptional activity in RMG-I cells | RMG-I TPO-luciferase reporter, SteadyGlo, 24 h | inhibition, % at 12.6 µM | 360,000 tested, 1.2% active;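 active = mean replicate inhibition at least 60% with every replicate also reaching 60%; inconclusive = only one of the two criteria is met; inactive = mean below 60% and not all replicates reaching 60%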;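 also: luciferase light reporting Pax8 driven TPO promoter activity; plate controls were median of neutral control wells for no effect and mitoxantrone controls for full effect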
Shn3 inh set2 – inhibitors of Schnurri-3 3'UTR reporter in osteoblasts; inhibition, % at 12.5 µM; AID 588674; Clone20 osteoblast Shn3 3'UTR firefly luciferase, 24 h; 360,000 tested, 0.52% active;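 active = mean inhibition of at least 75% with every replicate also reaching 75%; inconclusive = mean inhibition at least 75% but some replicate below; inactive = mean inhibition below 75%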;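 also: 0% = median of neutral control wells and 100% = pilot-screen positive control compound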
Glyco luc inh – N-linked glycosylation inhibition | AID 588692 | reporter increase, % at 12.5 µM | 360,000 tested, 0.23% active | D54 ERlucT glycosylation luciferase reporter, 24 h; percent of 100 nM tunicamycin response;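 active = mean luciferase reporter signal, scaled so untreated is 0 and the glycosylation-blocking control 100, at or above a set limit in every replicate; inconclusive = mean reaches the limit but not every replicate does; inactive = mean below the limit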;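 also: luciferase carries N-glycosylation sites so blocking glycosylation raises the light; 0% = median of neutral control wells and 100% = median of 100 nM tunicamycin wells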
Env fusion inh – HIV envelope-mediated fusion inhibition. inhibition, % at 12.3 µM. HeLa-JRFL Env/CEM21 cell fusion, luciferase. 360,000 tested, 1.1% active. AID 651610;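 active = mean replicate inhibition score of at least 50 and every replicate individually at or above 50; inconclusive = only one of the two criteria met; inactive = mean below 50 and not all replicates reaching 50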;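 also: 0% = plate neutral controls and 100% = maraviroc near 300 nM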
Numbers without * were called inactive; ? = inconclusive; . = no result given; [ ] = another dose, or the depositor's remark. Sampled rows, rich in hits. Any-hit rate of the full collection: about 2.8%.

SMILES | EBV LMP1 NFkB | NSD2 HMT inh | PAX8 inh HTS | Shn3 inh set2 | Glyco luc inh | Env fusion inh
O=C(C[C@H]1CC[C@@H](NC(=O)C2CCC2)[C@@H](CO)O1)NCc1ccccc1Cl | . | . | -15 | . | . | -1[16.7 µM]
Cc1ccc(C(=O)c2cc([N+](=O)[O-])ccc2N2CCCCC2)cc1 | -6 | 3 | 88* | 6 | 0 | -35
Cc1ccc(S(=O)(=O)/N=C2\C=C(Nc3ccc(O)cc3)C(=O)c3ccccc32)cc1 | 88* | 34 | . | 97* | -23 | .
N#CCCn1cc(C(=O)Nc2ccccn2)c(-c2ccccc2)n1 | 69* | -1 | -32 | 7 | 1 | 7
COc1ccccc1S(=O)(=O)Nc1ccc2c(c1)OC[C@H](C)NC[C@H](C)[C@H](OC)CN(C)C2=O | . | . | . | . | . | 0[16.7 µM]
COc1ccc2c3c([nH]c2c1)[C@@H](CO)N(C)CC31CCN(C(=O)Nc2c(C)noc2C)CC1 | . | . | -2 | . | . | .
O=C(C[C@@H]1CC[C@@H](NC(=O)NC2CCCC2)[C@H](CO)O1)NCc1ccc(F)cc1 | . | . | -16 | . | . | -14[16.7 µM]
COc1ccc(NC(=O)Nc2ccc3c(c2)C(=O)N([C@@H](C)CO)C[C@H](C)[C@@H](CN(C)Cc2ccc(C(F)(F)F)cc2)OCCCC[C@@H](C)O3)cc1 | . | . | 69* | . | . | 26[16.7 µM]
C#CCN(C[C@@H]1[C@@H](OC(=O)NC2CCCC2)[C@@H](OC(=O)NC2CCCC2)CN(C(=O)OC(C)C)N1C(=O)OC(C)C)S(=O)(=O)c1ccc(C)cc1 | 2 | . | 79* | 38 | -9 | .
C[C@@H]1CCCCO[C@H](CN(C)Cc2ccc(C(=O)O)cc2)[C@H](C)CN([C@H](C)CO)C(=O)c2cc(NC(=O)Nc3ccc(C(F)(F)F)cc3)ccc2O1 | . | . | -4 | . | . | 14[16.7 µM]
CC(C)=CCC/C(C)=C/CNC(=O)C[C@H]1C[C@H](C(=O)N2CCOCC2)[C@@]2(C)c3[nH]c4ccc(Cl)cc4c3CCN2C1=O | 1 | . | 104* | 40 | 1 | 8
NS(=O)(=O)c1ccc(NC(=O)c2ccc(S(=O)(=O)N3CCc4ccccc43)cc2)cc1 | -1 | 2 | 10 | 19 | -2 | 18
C[C@@H]1CCCCO[C@@H](CN(C)C(=O)c2ccccc2)[C@H](C)CN([C@H](C)CO)C(=O)c2cc(N(C)C)ccc2O1 | . | . | 8 | . | . | -109[16.7 µM]
C[C@@H]1CCCCO[C@H](CN(C)Cc2ccc(Cl)c(Cl)c2)[C@H](C)CN([C@@H](C)CO)C(=O)c2cc(NS(=O)(=O)c3ccccc3)ccc2O1 | . | . | 44 | . | . | 57*[16.7 µM]
COc1ccc(S(=O)(=O)Nc2ccc3c(c2)C(=O)N([C@H](C)CO)C[C@@H](C)[C@H](CN(C)Cc2ccc(Cl)c(Cl)c2)OCCCC[C@H](C)O3)cc1 | . | . | 68* | . | . | ?
Cc1ccc2[nH]c3c(c2c1)CCCC3NC(=O)CCl (stereo not drawn) | 87* | 5 | . | 24 | -17 | .
C[C@@H]1CN([C@H](C)CO)C(=O)Cc2cc(NC(=O)Cc3cn(C)c4ccccc34)ccc2O[C@@H]1CN(C)Cc1ccc(Oc2ccccc2)cc1 | . | . | 44 | . | . | -132[16.7 µM]
C[C@H](CO)N1C[C@H](C)[C@@H](CN(C)Cc2ccc(C(=O)O)cc2)OCCCC[C@H](C)Oc2ccc(NS(=O)(=O)c3ccc(F)cc3)cc2C1=O | . | . | 2 | . | . | -9[16.7 µM]
C[C@H](CO)N1C[C@H](C)[C@H](CN(C)C(=O)c2ccc(F)cc2)Oc2ncc(-c3ccc(F)cc3)cc2C1=O | . | . | . | . | . | 1[16.7 µM]
Cc1ccc(S(=O)(=O)N(C)C[C@H]2Oc3cc(C4=CCCC4)ccc3S(=O)(=O)N([C@H](C)CO)C[C@H]2C)cc1 | . | . | 41 | . | . | 60*[16.7 µM]
Cc1ccc(S(=O)(=O)N(C)C[C@@H]2OCCCC[C@H](C)Oc3ccc(NS(=O)(=O)c4ccc(Cl)cc4)cc3C(=O)N([C@H](C)CO)C[C@H]2C)cc1 | . | . | 81* | . | . | 31[16.7 µM]
COc1ccccc1C#Cc1ccc([C@@H]2[C@H](C#N)N(C(=O)C3CCCCC3)[C@H]2CO)cc1 | . | . | 26 | . | . | .
COc1ccc(Br)cc1/C=C/C(=O)Nc1ccc2ccccc2c1 | -11 | -1 | -26 | -40 | 2 | .
NS(=O)(=O)c1ccc(CNc2ncnc3sccc23)cc1 | 7 | -3 | 27 | -6 | 0 | -8
COc1ccc(NC(=O)CSc2nc3ccsc3c(=O)n2CCC(=O)O)cc1 | -1 | 0 | -6 | -12 | 3 | 60*
SMILES | EBV LMP1 NFkB | NSD2 HMT inh | PAX8 inh HTS | Shn3 inh set2 | Glyco luc inh | Env fusion inh
COc1ccccc1S(=O)(=O)N[C@H]1CC[C@H](CCn2cc(C3CCCCC3)nn2)O[C@@H]1CO | . | . | 9 | . | . | 10[16.7 µM]
CCCCOC(=O)/C=C/c1ccc(OC(=O)OC)c(OC(=O)OC)c1 | -15 | 5 | -77 | 96* | -3 | .
N=C1CCC(=N)c2c1c(O)c1ccccc1c2O | -7 | 66* | . | 4 | 8 | .
Cc1onc(-c2c(F)cccc2Cl)c1C(=O)Nc1sc2c(c1C(N)=O)CCC2 | 3 | 0 | . | 36 | 5 | 62*
C[C@H]1CN([C@@H](C)CO)C(=O)c2c(c3ccccc3n2C)-c2ccccc2CO[C@@H]1CN(C)C(=O)CCC(F)(F)F | . | . | 65* | . | . | 36[16.7 µM]
C[C@@H]1CN([C@@H](C)CO)C(=O)Cc2cc(NC(=O)NC3CCCCC3)ccc2O[C@H]1CN(C)Cc1ccc(Oc2ccccc2)cc1 | . | . | 71* | . | . | 10[16.7 µM]
C[C@@H]1CN([C@H](C)CO)S(=O)(=O)c2ccc(C3=CCCC3)cc2O[C@@H]1CN(C)S(=O)(=O)c1ccc(F)cc1 | . | . | . | . | . | 50[16.7 µM]
CC(=O)N[C@H]1CC[C@@H](CCNC(=O)C2CC2)O[C@H]1CO | . | . | 1 | . | . | 7[16.7 µM]
O=C(CCc1ccccc1)c1ccc2c(c1)OCCCO2 | -26 | -5 | . | -68 | -7 | -80
CC(=O)Nc1ccc(S(=O)(=O)N2CC3(C)CC2CC(C)(C)C3)cc1 (stereo not drawn) | -8 | 1 | 9 | 6 | -2 | 8
CC1(C)CC(=O)c2c(O)cc(OCC(=O)Nc3ccc(S(N)(=O)=O)cc3)cc2O1 | 6 | . | . | 9 | -8 | .
O=C(Cn1cnc2c(nnn2-c2ccccc2)c1=O)NCc1ccco1 | 87* | . | -8 | -20 | 0 | 15
CN(C)c1cc[n+](CC(=O)c2ccc(-c3ccccc3)cc2)cc1 | -15 | 5 | 98* | 73 | 3 | 64*
CC(C)CC#Cc1ccc2c(c1)O[C@@H](CN(C)S(=O)(=O)c1ccc(F)cc1)[C@H](C)CN([C@@H](C)CO)S2(=O)=O | . | . | 81* | . | . | 60*[16.7 µM]
CNC[C@@H](Cc1ccccc1)NC[C@@H](CC1CCCCC1)NCCCc1ccccc1 | -41 | . | 74* | -2 | -23 | 103*
COc1ccccc1C(=O)Nc1ccc2c(c1)C(=O)N(C)[C@@H]1CC[C@@H](CC(=O)NCc3ccc(Cl)c(Cl)c3)O[C@H]1CO2 | . | . | 93* | . | . | .

Screening results deposited in PubChem by Broad Institute.
